Screening results (PubChem BioAssay)
An excerpt weighted towards active compounds, which were near 12% of everything screened.
Lassa entry inh = blocks Lassa virus binding to or entry into cells; AID 540256; Potency, µM (highest dose often 37.9 µM), most hits filed as inhibitors; 1.2% of 300,000 active; Lassa virus pseudotype entry inhibition, cell reporter; calls by dose curve; tested in HEK293 cells; note: nearly all actives have a fitted effect of over 50% in size
Shiga inhibitor = Shiga toxin inhibition | 9.2% of 290,000 active | inhibition, % at 38.7 µM | Vero cells, Shiga toxin protein synthesis inhibition reporter | AID 2315; in the data active = inhibition mostly above about 28%, no sharp cut-off; inactive = mostly below about 43%
Cycloheximide cs = counter-screen for Shiga toxin inhibitors: cycloheximide protein synthesis inhibition; 12% of 300,000 active; max response, %; cell reporter, cycloheximide protein synthesis inhibition counterscreen; AID 2314; in the data active = max response mostly above about 13%, no sharp cut-off; inactive = mostly below about 14%; note: read at 38.3 µM for the half of the compounds with a filed dose
MARV entry inh = Marburg virus entry inhibition | 1.8% of 300,000 active | Potency, µM (highest dose often 37.8 µM), actives largely listed as inhibitors | Marburg virus pseudotyped entry inhibition, cell reporter | AID 540276; calls by dose curve; tested in HEK293 cells
Hits are given with their value.

What do the screens show for `COc1ccc(NC(=S)N2CCC(C(=O)c3ccc(OC)cc3)CC2)cc1`?
Lassa entry inh: inactive; Shiga inhibitor: inactive; Cycloheximide cs: inactive; MARV entry inh: inactive

How did Cc1ccc(OCC(=O)Nc2sc3c(c2C(N)=O)CCCC3)c(C(C)(C)C)c1 do in these assays?
Lassa entry inh: inactive

How did O=C(O)CC/C(=C\c1ccc2c(c1)OCO2)c1nc2ccccc2s1 do in these assays?
Lassa entry inh: inactive; Shiga inhibitor: inactive; Cycloheximide cs: 34; MARV entry inh: inactive

Results for CC(C)CCNC(=O)c1ccc(OC2CCN(S(=O)(=O)N(C)C)CC2)cc1 ?
Lassa entry inh: inactive; Shiga inhibitor: inactive; Cycloheximide cs: 40; MARV entry inh: inactive

Results for Cc1cccc(C(=O)O/N=C(\N)CS(=O)(=O)c2ccccc2)c1 ?
Lassa entry inh: inactive; Shiga inhibitor: inactive; Cycloheximide cs: 15.6; MARV entry inh: inactive

What do the screens show for `COc1ccc(NC(=O)/C=C/C(=O)O)cc1Cl`?
Lassa entry inh: inactive; Shiga inhibitor: inactive; Cycloheximide cs: inactive; MARV entry inh: inactive

How did CN(C(=O)c1nn(C)c2c1CSc1ccccc1-2)c1ccc(F)cc1 do in these assays?
Shiga inhibitor: inactive; Cycloheximide cs: inactive

How did CC1CN(c2ccccc2)NC1=O (centres undefined) do in these assays?
Lassa entry inh: inactive; Shiga inhibitor: inactive; Cycloheximide cs: inactive; MARV entry inh: inactive

How did CCOC(=O)c1oc2cc(O)c(CC)cc2c(=O)c1-c1ccc2c(c1)OCCO2 do in these assays?
Shiga inhibitor: inactive; Cycloheximide cs: inactive

Results for O=Cc1ccc(OCc2ccccn2)cc1 ?
Lassa entry inh: inconclusive; Shiga inhibitor: 40; Cycloheximide cs: 21; MARV entry inh: inactive

Results for CCOC(=O)c1[nH]c2ccc(OC)cc2c1NC(=S)N1CCN(c2cccc(C)c2C)CC1 ?
Lassa entry inh: inconclusive; Shiga inhibitor: inactive; Cycloheximide cs: 16.6; MARV entry inh: 2.24µM

What do the screens show for `O=C(CSc1ccccc1)NCCc1ccccc1`?
Lassa entry inh: inactive; Shiga inhibitor: 44; Cycloheximide cs: 37; MARV entry inh: inconclusive

What do the screens show for `OCCSc1nnc(Nc2ccccc2)s1`?
Lassa entry inh: inactive; Shiga inhibitor: 87.3; Cycloheximide cs: 38.4; MARV entry inh: inactive

Results for C=CCn1c(C)cc(C(=O)CSc2nnc(Cc3ccccc3)o2)c1C ?
Lassa entry inh: inconclusive; Shiga inhibitor: inactive; Cycloheximide cs: 30.9; MARV entry inh: inactive

Results for Cc1snc(SCC(=O)c2ccc(F)cc2)c1C#N ?
Lassa entry inh: inactive; Shiga inhibitor: 105; Cycloheximide cs: 34; MARV entry inh: inactive

What do the screens show for `O=C(N/N=C/c1ccsc1)c1ccc2ccccc2n1`?
Lassa entry inh: inactive; Shiga inhibitor: 73.8; Cycloheximide cs: 40.7; MARV entry inh: inconclusive

What do the screens show for `O=C(CSc1ccc([N+](=O)[O-])cn1)Nc1ccc2c(c1)OCCO2`?
Lassa entry inh: inactive; Shiga inhibitor: inactive; Cycloheximide cs: 17.3; MARV entry inh: inactive

What do the screens show for `COc1ccc(C2NC(=S)NC(C)=C2C(=O)Nc2ccccn2)cc1` (centres undefined)?
Shiga inhibitor: 34.1; Cycloheximide cs: 36.3

Results for OC1(c2ccccc2F)CCN(Cc2nnc(-c3ccccc3)o2)CC1 ?
Lassa entry inh: inactive; Shiga inhibitor: inactive; Cycloheximide cs: 20.1; MARV entry inh: inactive

What do the screens show for `Cc1cc(C(=O)NCCc2ccc(S(N)(=O)=O)cc2)no1`?
Lassa entry inh: inactive; Shiga inhibitor: inactive; Cycloheximide cs: inactive; MARV entry inh: inactive

How did O=C(O)c1c(Cl)cccc1Cl do in these assays?
MARV entry inh: inactive

Results for O=C(CSc1ncccn1)Nc1ccc2c(c1)OCO2 ?
Lassa entry inh: inconclusive; MARV entry inh: inactive

How did COC(=O)c1cc2c(ccn2-c2ccc(F)cc2)n1Cc1ccc(OC(C)=O)cc1 do in these assays?
Lassa entry inh: inconclusive; Shiga inhibitor: 122; Cycloheximide cs: 59; MARV entry inh: inactive

How did COc1cccc(NC(=O)COC(=O)c2ccco2)c1 do in these assays?
Lassa entry inh: inactive; Shiga inhibitor: 41; Cycloheximide cs: 12; MARV entry inh: inactive

What do the screens show for `Cc1ccsc1/C=N/NC(=O)Nc1ccccc1`?
Lassa entry inh: inactive; Shiga inhibitor: 57.2; Cycloheximide cs: 30.8; MARV entry inh: inconclusive

Results for CCOc1ccc(NC(=O)c2ccccc2SC)cc1 ?
Shiga inhibitor: 59; Cycloheximide cs: 50

What do the screens show for `Cc1cc(S(=O)(=O)N2CCCC(C(=O)Nc3ccc(C(=O)O)cc3)C2)ccc1Cl` (centres undefined)?
Lassa entry inh: inactive; Shiga inhibitor: inactive; Cycloheximide cs: inactive; MARV entry inh: inactive

What do the screens show for `O=[N+]([O-])c1cccc(-c2nnc3ccccn23)c1`?
Shiga inhibitor: inactive; Cycloheximide cs: inactive
